Bioassay records as filed in PubChem.
ELG1 DNA repair: ELG1-dependent DNA repair inhibition. HEK293T ELG1-luciferase reporter, luminescence, 16 h; DNA damage induced by 5-fluorouridine. Potency, µM (doses to about 46.1 µM), inactives show at the top dose activity change, negative = inhibition, most hits filed as inhibitors. 2.3% of 330,000 active. AID 504467; also: potency is read from the fitted curve at half-maximal effect; nearly all actives have a fitted effect of over 55% in size
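5-Fluorouridine DNA damage + compound/DMSO, 2,000 cells/well, 16 h, 37 °C/5% CO2. ONE-Glo, 30 min RT, luminescence. Readout = decrease in reporter signal.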
TSHR antag: human thyrotropin receptor antagonism; activity change, negative = inhibition, % at 11.5 µM; 0.2% of 330,000 active; P16473; TSHR-expressing cells, TSH-stimulated cAMP HTRF, 2 h; active compounds read low;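 active = activity change below a set negative limit, meaning inhibition stronger than a set level, cut at about -70% in these data; inconclusive = activity change between two set negative limits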
Target sequence (P16473 whole entry, looked up): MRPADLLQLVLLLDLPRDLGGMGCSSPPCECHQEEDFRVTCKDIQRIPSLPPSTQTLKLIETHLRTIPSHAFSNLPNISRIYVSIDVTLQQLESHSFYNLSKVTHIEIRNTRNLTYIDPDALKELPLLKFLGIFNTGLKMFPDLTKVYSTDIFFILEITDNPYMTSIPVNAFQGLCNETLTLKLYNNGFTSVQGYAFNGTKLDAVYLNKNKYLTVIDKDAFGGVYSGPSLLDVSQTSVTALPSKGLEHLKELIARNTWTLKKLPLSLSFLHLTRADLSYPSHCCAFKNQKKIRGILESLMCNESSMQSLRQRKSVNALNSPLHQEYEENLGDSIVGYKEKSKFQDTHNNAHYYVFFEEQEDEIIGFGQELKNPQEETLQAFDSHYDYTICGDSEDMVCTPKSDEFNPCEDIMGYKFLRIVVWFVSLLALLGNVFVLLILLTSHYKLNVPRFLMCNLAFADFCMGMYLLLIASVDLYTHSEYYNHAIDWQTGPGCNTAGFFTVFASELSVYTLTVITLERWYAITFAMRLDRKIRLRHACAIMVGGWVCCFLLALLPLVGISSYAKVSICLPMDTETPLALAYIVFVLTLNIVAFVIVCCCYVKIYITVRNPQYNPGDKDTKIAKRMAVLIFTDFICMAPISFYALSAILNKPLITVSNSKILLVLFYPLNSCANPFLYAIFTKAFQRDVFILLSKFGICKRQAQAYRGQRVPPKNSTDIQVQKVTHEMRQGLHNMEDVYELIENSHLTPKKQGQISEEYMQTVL
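TSHR-expressing cells, 200/well, pre-treated with compound, then stimulated with EC80 TSH (4nM final) for 2 hours at 37 deg C. cAMP measured by competitive HTRF: anti-cAMP cryptate antibody in lysis buffer plus cAMP-d2, read after 30 minutes at room temperature.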
FBPA coupling cs: counter-screen for Giardia aldolase inhibitors: coupling enzyme system; coupling enzyme system counterscreen, AmpLite Red fluorescence; activity change, negative = inhibition, % at 58.2 µM, hits read low; 0.67% of 290,000 active; AID 2472; in the data active = activity change below about -30%
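Activity here indicates interference with the coupling reaction, not aldolase inhibition. Compounds at 57.5 uM final met coupling enzymes for 10 min at RT; substrate and AmpLite Red detection followed, with a 525/598 nm fluorescence read after 20 min.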
VP16 counter: inhibits Gal4-VP16 luciferase reporter, ROR gamma counter-screen. Drosophila S2 Gal4-VP16 UAS-luciferase, luminescence, 20 h. Potency, µM (series often up to 53.6 µM), for the others: at the highest dose activity, negative = inhibition, actives largely listed as inhibitors. 3.5% of 310,000 active. AID 2546;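 also: Gal4-VP16 expression switched on by copper sulfate through the metallothionein promoter; potency is read from the fitted curve at half-maximal effect; nearly all actives have a fitted effect of over 50% in size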
RORg inh: blocks mouse ROR gamma transcriptional activity; P51450; Drosophila S2 Gal4-RORgamma UAS-luciferase reporter, 20 h; Potency, µM (top dose mostly 53.6 µM), for the others: at the highest dose activity change, negative = inhibition, usual class: inhibitors; 5.4% of 310,000 active; also: potency is read from the fitted curve at half-maximal effect; nearly all actives have a fitted effect of over 60% in size
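Compounds are pin-transferred onto Drosophila Schneider cells expressing a copper-inducible Gal4–ROR gamma transactivation domain fusion. After 1 hr, copper sulfate is added to 700 uM final; luciferase is read 20 hr later.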
* hit, by the source's call; ? = inconclusive; · = not tested or not shown; [ ] = dose if it differs, or a comment. Compounds with a hit are over-represented: about 8% of the library has one in this group of screens. Unless noted, calls follow the shape of the dose curve; as a rule, active = well fitted curve in the direction sought with a large enough effect; inconclusive = small, poorly fitted or top-dose-only effect, or another doubt; inactive = no such curve, though single readings can be large; an effect the other way counts as inactive or inconclusive. % is scaled to controls: 0 for no effect and ±100 for the full control effect.

SMILES	ELG1 DNA repair	TSHR antag	FBPA coupling cs	VP16 counter	RORg inh
CCSc1nc2ccccc2n1C(=O)c1ccc(S(=O)(=O)N2CCCCCC2)cc1	8%	19	17	-10%	2%
COc1ccccc1C(=O)NCCC(=O)N1CCN(S(=O)(=O)c2ccccc2C(F)(F)F)CC1	-5%	-4	·	·	·
CCOc1ccc(NC(=O)CN(C)C(=O)c2ccc(=O)[nH]c2)cc1OCC	?	-1	·	15%	11µM*
Fc1cccc(/C=N/Nc2ccc3ccccc3n2)c1	?	-6	-2	?	7.1µM*
CCc1ccc2c(O)c3c(cc2c1C(=O)OC)C(=O)c1c(O)ccc(O)c1C3=O	·	·	-17	-10%	2%
COc1ccc(Cn2c(-c3ccc(OC)cc3)nc3ccccc32)cc1	?	9	1	?	11µM*
Cc1nc2cc(Nc3nnc(-c4ccccc4)c4ccccc34)ccc2n1C	?	-2	-2	6.3µM*	7.1µM*
O=c1nc2sc3ccccc3n2c(=O)n1-c1ccc(Cl)cc1	?	-3	-2	25%	19%
CNS(=O)(=O)c1c(C)cc(C)c(N(C)S(=O)(=O)c2ccccc2)c1C	-15%	18	0	6%	-19%
Cc1ccc2c(Cl)cc(Cl)c(OCC(=O)NC(C)(C)C)c2n1	?	-4	-2	?	7.1µM*
CCCN(CC(=O)Nc1ccc(F)c(F)c1F)C(=O)Cc1ccc(S(=O)(=O)N2CCOCC2)s1	4%	8	·	·	·
COc1ccc(/C=N/OCC(=O)NC(c2ccccc2)c2ccccc2)cc1OC	-4%	-37	1	1.6µM*	?
COc1ccc(CC(=O)NNc2ncnc3c2cnn3-c2ccc(C)cc2)cc1OC	-7%	-12	0	?	6.3µM*
Cc1cc2c(cc1S(=O)(=O)CCC(=O)NC1CCCCC1C)OCC(=O)N2 (stereo not drawn)	10%	11	2	1%	-8%
CCCCC1=NN(C(=O)c2cocc2C)C(O)(C(F)(F)F)C1 (stereo not drawn)	-12%	-8	0	?	?
COc1ccccc1NC(=S)NCCc1ccc(OC)c(OC)c1	-3%	-7	0	-13%	?
COc1ccc2cc3c(N)nn(C(=O)c4cccc([N+](=O)[O-])c4)c3nc2c1	2.3µM*	-11	2	-7%	17%
CC(=O)c1c(O)cc(O)cc1CC(=O)O	2%	-9	0	-2%	-9%
CCOC(=O)C(CC)/C(C)=N\NC(=O)c1ccccc1O (stereo not drawn)	18%	5	1	13µM*	10µM*
C=CCN1C(=O)N/C(=C/c2ccc(C)o2)C1=O	26%	1	-39*	5µM*	5.6µM*
CC(=O)O[C@H]1C[C@H]2CC[C@@H]3[C@@H](CC[C@]4(C)[C@H](OC(C)=O)[C@H]([N+]5(C)CCCCC5)C[C@@H]34)[C@]2(C)C[C@H]1[N+]1(C)CCCCC1	·	·	2	-3%[17 µM]	-1%[16.9 µM]
COc1cccc(-c2nn(-c3ccc(C)cc3)cc2C(=O)N(C)CC(=O)Nc2cccc(F)c2)c1	13µM*	-4	·	·	·
Cc1cc(N2CCN(c3ccccc3)CC2)nc(-n2nc(C)cc2C)n1	?	-6	1	1.3µM*	0.28µM*
CCOC(=O)c1c(NC(=O)CN2CCN(C(=O)c3ccco3)CC2)sc2c1CCCC2	21µM*	-15	0	?	?
COc1ccccc1N1CCN(Cc2nc(N)nc(Nc3ccc(C)c(Cl)c3)n2)CC1	15µM*	-6	-4	1%	11µM*
SMILES	ELG1 DNA repair	TSHR antag	FBPA coupling cs	VP16 counter	RORg inh
Cc1cc(-c2ccccc2)nc(N/N=C/c2ccccc2F)n1	?	0	0	18µM*	?
Cc1occc1C(=O)N/N=C/c1cccc2ccccc12	?	-10	2	0%	-31%
Cc1ccc(C(=O)NC(=S)Nc2ccc(N3CCN(C(=O)c4ccco4)CC3)cc2)cc1	?	-2	·	5.6µM*	13µM*
Cc1ccccc1NC(=S)NCCO	2%	17	2	-3%	24%
Cc1ccccc1-n1c(-c2csc(C)c2C)n[nH]c1=S	?	-34	2	6.3µM*	2.8µM*
Nc1ncnc2c1ncn2[C@@H]1O[C@H](COP(=O)(O)OP(=O)(O)O)[C@@H](O)[C@H]1O	·	·	2	-3%	-23%
CCCSc1nnc(Sc2nnnn2-c2ccccc2)s1	0%	2	0	-28%	1.6µM*
COc1ccc(C2=Nn3c(nnc3-c3cccc(OC)c3OC)SC2)cc1OC	·	·	1	4%	-6%
Cc1ccc(/C=C2\C(=O)NC(=O)N2C)o1	0%	29	6	5%	14%
COc1ccc(/C=C2\SC(=S)N(CCCCCC(=O)Nc3cc(C)on3)C2=O)cc1OC	1%	-5	3	-10%	8%
CCOC(=O)N1CCC(N(CCOC)C(=S)Nc2cccc(SC)c2)CC1	-12%	7	0	4%[10 µM]	20µM*
S=c1[nH]nc(-c2ccc(Br)o2)n1Cc1ccccc1	?	-14	3	13µM*	6.3µM*
CCc1cc(-c2nc(N)ncc2-c2csc(C)n2)c(O)cc1OC	-5%	-2	-3	6%	21%
C=CCN1C(=O)c2ccc(C(=O)N3CCN(S(=O)(=O)c4ccccc4Br)CC3)cc2C1=O	?	-8	·	·	·
CCCCNC(=S)N=Nc1c(O)[nH]c2ccccc12	-6%	5	-3	5.6µM*	2.2µM*
COc1ccc(-c2nn(-c3ccccc3)cc2C(=O)Nc2nccs2)cc1	6.5µM*	-14	-5	11µM*	7.1µM*
COc1ccc(C(=O)N/N=C/c2ccc3cccc(O)c3n2)cc1	?	6	-4	4µM*	1.4µM*
CCn1nc(C)cc1-c1nnc(Sc2ncc([N+](=O)[O-])s2)n1C	?	-92*	-2	4.5µM*	5µM*
COc1cccc(-c2csc(N3CCN(C(=S)Nc4cccc(C)c4)CC3)n2)c1	?	-5	-1	3.2µM*	7.1µM*
O=C(NNC(=S)NC(=O)c1ccccc1[N+](=O)[O-])c1ccccc1O	-6%	-11	-1	-16%	-15%
C/C(=N\Nc1cc(N2CCOCC2)nc(C)n1)c1ccc(F)cc1	?	-15	-5	3%	-12%
N#CC1=C(SCC(=O)NC2CC2)NC(=O)C(C#N)C12CCCCC2 (stereo not drawn)	-2%	-1	3	-4%	-3%
COc1cccc(C(=O)O/N=C(\N)c2ccccn2)c1	?	30	3	14µM*	?
NS(=O)(=O)c1cccc(Nc2nc3ccccc3nc2NS(=O)(=O)c2ccc(Cl)cc2)c1	-7%	-36	·	·	·
COc1cccc(NC(=O)c2cnc(SCC(=O)NCc3ccc4c(c3)OCO4)n(C)c2=O)c1	?	1	·	·	·
COc1ccccc1C(=O)NC(=O)COC(=O)CCOc1cc(C)ccc1C	21%	-1	1	·	·
CCOC(=O)CCc1c(C)c2ccc(O)cc2oc1=O	-6%	-8	-39*	1%	-8%
